Bioassay records (PubChem)
Hits are enriched below; roughly 11% of the tested compounds scored in any of these assays.
IMPase Li inh: cell-permeable IMPase inhibitors with lithium potentiation; Potency, µM (series often up to 59.4 µM), for inactives: at the top dose activity, negative = IMPase inhibition, hits mostly inhibitors; CHO-M1 cells, IP1 TR-FRET (IP-One), carbachol + lithium; actives 0.35% (n = 210,000);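 also: IP1 builds up when IMPase is blocked and the TR-FRET signal falls; potency is read from the fitted curve at half-maximal effect; plate controls were basal vehicle for no effect and high inhibitor control for full effect; nearly all actives have a fitted effect of over 50% in size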
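CHO cells stably expressing M1 receptor (2000/well, cultured 16–30 h) treated 30 min at 37C with compound plus low lithium. Cytosolic IP1 by TR-FRET (665/620 ratio and 620 channel) after 10 min lysis; AC50 by Hill fit.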
ALDH1A1 inh: ALDH1A1 (human) enzyme inhibition; Purified ALDH1A1, NADH fluorescence, propionaldehyde substrate; Potency, µM (series often up to 75.3 µM), for inactives: at the top dose activity, negative = inhibition, actives largely listed as inhibitors; actives 7.3% (n = 220,000); AID 1030; active = well fitted inhibition curve with a large enough effect, not every such curve was filed as active; inconclusive = small, poorly fitted or top-dose-only effect, or another doubt; inactive = no such curve, though single readings can be large or run the other way;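 also: potency is read from the fitted curve at half-maximal effect; plate controls were no enzyme wells and a reference inhibitor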
Target sequence (P00352 whole entry, looked up): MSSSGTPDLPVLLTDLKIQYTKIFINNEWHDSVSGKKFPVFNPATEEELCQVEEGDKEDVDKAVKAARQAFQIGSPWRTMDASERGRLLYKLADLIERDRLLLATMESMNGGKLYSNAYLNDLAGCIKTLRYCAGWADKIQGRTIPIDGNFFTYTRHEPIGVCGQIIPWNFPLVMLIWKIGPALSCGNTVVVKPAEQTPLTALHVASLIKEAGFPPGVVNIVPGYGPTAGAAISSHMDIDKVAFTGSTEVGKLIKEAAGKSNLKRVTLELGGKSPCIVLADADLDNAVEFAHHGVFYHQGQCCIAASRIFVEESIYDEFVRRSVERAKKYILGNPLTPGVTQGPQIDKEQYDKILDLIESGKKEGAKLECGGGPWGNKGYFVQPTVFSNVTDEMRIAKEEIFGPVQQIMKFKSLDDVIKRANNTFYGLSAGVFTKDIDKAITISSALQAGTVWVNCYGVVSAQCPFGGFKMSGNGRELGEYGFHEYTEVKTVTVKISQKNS
HPGD inh: HPGD (human) dehydrogenase inhibition. P15428. purified HPGD, NADH fluorescence kinetic, PGE2 substrate. Potency, µM, inactives show at the highest dose activity change, negative = inhibition, actives largely listed as inhibitors. actives 4.3% (n = 150,000). AID 894; active = well fitted inhibition curve with a large enough effect, not every such curve was filed as active; inconclusive = small, poorly fitted or top-dose-only effect, or another doubt; inactive = no such curve, though single readings can be large or run the other way; also: potency is read from the fitted curve at half-maximal effect
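20 nM HPGD preincubated 15 min at room temperature with compound in 50 mM Tris-HCl pH 8, 0.01% Tween 20. Started with 1 mM NAD+ and 30 uM prostaglandin E2; NADH fluorescence (360/450 nm) read 5 times over 30-s intervals, last minus first.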
NPSR antag: antagonists of human neuropeptide S receptor cAMP signaling. Potency, µM (highest dose often 38.3 µM), inactives show top-dose activity change, negative = inhibition, hits mostly inhibitors. actives 1% (n = 220,000). CHO-NPSR cells, cAMP TR-FRET, antagonist mode. Q6W5P4; also: potency is read from the fitted curve at half-maximal effect; nearly all actives have a fitted effect of over 50% in size
IMPase cell inh: cell-permeable inhibitors of inositol monophosphatase (IMPase) | CHO-M1 cells, IP1 accumulation, HTRF TR-FRET ratio | inhibition (IP1 accumulation), % at 46.1 µM | 120,000 tested, under 10 active; active = well fitted curve in the direction sought with a large enough effect in the signal ratio, not every such curve was filed as active; inconclusive = small, poorly fitted or top-dose-only effect, or a change in a side signal; inactive = no such curve, though single readings can be large or run the other way; the % refers to the signal ratio;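 also: cells stimulated with carbachol in lithium chloride buffer; plate controls were DMSO basal wells for no effect and reference inhibitor wells for full effect; higher means more IMPase inhibition seen as more IP1 and lower FRET ratio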
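Seeded CHO-M1 cells were dosed with compound at up to 46 uM, stimulated with carbachol for 30 min, then lysed in IP-One detection reagents. Higher IP1 lowers the TR-FRET signal.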
PNC inhibitor: perinucleolar compartment assembly inhibition; actives 3.1% (n = 140,000); AID 2417; PC3M PTB-GFP, PNC prevalence imaging, 16 h; stronger effect = lower value; activity change (PNC), negative = inhibition, % at 10 µM;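 active = readout at or below -70, meaning at least 70% loss of cells showing the perinucleolar compartment, a nuclear body marking cancer cells; inconclusive = readout between -30 and a set limit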;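 also: plate controls were DMSO wells for no effect and camptothecin positive control wells for full effect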
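PC3M cells stably expressing PTB-GFP, 750–1000 cells/well, treated 16 h at 37 °C with compound (23 nl of library stock), in duplicate. After paraformaldehyde fixation and Hoechst stain, imaged at 20x; PNC prevalence scored by image analysis.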
* hit, by the source's call; [ ] = remark or other dose. Unless noted, calls follow the shape of the dose curve; as a rule, active = well fitted curve in the direction sought with a large enough effect; inconclusive = small, poorly fitted or top-dose-only effect, or another doubt; inactive = no such curve, though single readings can be large; an effect the other way counts as inactive or inconclusive. Unless noted, % is scaled to controls: 0 for no effect and ±100 for the full control effect.

How did COc1cc(C(=O)NCCC(=O)NCCN2CCOCC2)cc(OC)c1OC do in these assays?
IMPase Li inh: -2.7%[38.3 µM]; ALDH1A1 inh: 3.7%; HPGD inh: -7.4%; NPSR antag: -1.6%[46.1 µM]; IMPase cell inh: 1.2; PNC inhibitor: inconclusive

What do the screens show for `COc1ccc(OCC(O)CNS(=O)(=O)c2cccc(Cl)c2)cc1` (configuration not stated)?
ALDH1A1 inh: 10µM*; NPSR antag: -20.6%

What do the screens show for `O=C(OC(C(=O)NCc1cccs1)c1ccccc1F)c1ccco1` (configuration not stated)?
IMPase Li inh: 2.0%; ALDH1A1 inh: inconclusive; HPGD inh: 1.3%; NPSR antag: -11.4%[46.1 µM]; IMPase cell inh: 7.8; PNC inhibitor: 10.1

Results for O=C(NCc1cccs1)C12CC3CC(CC(C3)C1)C2 ?
IMPase Li inh: -5.3%; ALDH1A1 inh: -4.5%; NPSR antag: -8.6%

How did Cc1ccc(NC(=O)CCl)cc1S(=O)(=O)N1CCCCCC1 do in these assays?
IMPase Li inh: -1.1%; ALDH1A1 inh: 1.5µM*; NPSR antag: -19.6%

How did COC(CNC(=O)c1ccc(N2CCC3(CC2)OCCO3)c([N+](=O)[O-])c1)OC do in these assays?
IMPase Li inh: 1.5%; ALDH1A1 inh: 28.2µM*; HPGD inh: -15.8%; NPSR antag: 6.6%; IMPase cell inh: -0.8; PNC inhibitor: 29.6

Results for CC1=NN(C(N)=S)C(=O)C1N=Nc1cccc2ccccc12 (configuration not stated) ?
IMPase Li inh: 18.2%; ALDH1A1 inh: 14.1µM*; NPSR antag: -25.7%

What do the screens show for `Cc1nnc(N2C(=O)C(O)=C(C(=O)c3ccco3)C2c2ccc(F)cc2)s1` (configuration not stated)?
IMPase Li inh: inconclusive; ALDH1A1 inh: -9.1%; HPGD inh: -7.2%; NPSR antag: -0.8%[46.1 µM]; IMPase cell inh: inconclusive; PNC inhibitor: -12.7

How did COC(=O)c1cccc(Oc2nc3c(c(=O)n(C)c(=O)n3C)n2C(C)C)c1 do in these assays?
IMPase Li inh: inconclusive; ALDH1A1 inh: 0.1%; HPGD inh: -6.6%; NPSR antag: -11.9%[46.1 µM]; IMPase cell inh: -10.4; PNC inhibitor: -97.1*

What do the screens show for `COc1cc2c3c(c1)C(C)CC(C)(C)N3C(=O)C2=O` (configuration not stated)?
IMPase Li inh: 6.7%; ALDH1A1 inh: 0.141µM*; NPSR antag: 8.3%

How did O=S(=O)(Cc1ccccc1)c1nnnn1-c1ccccc1 do in these assays?
IMPase Li inh: 31.9%; ALDH1A1 inh: 0.447µM*; HPGD inh: -20.2%

Results for O=C(NCc1cccs1)NC1CCCCC1 ?
ALDH1A1 inh: 1.1%; NPSR antag: 4.4%[46.1 µM]; IMPase cell inh: -1.1; PNC inhibitor: inconclusive

How did Cc1ccc(S(=O)(=O)N(C)C)cc1NC(=O)CCc1ccccc1 do in these assays?
ALDH1A1 inh: 4.47µM*; NPSR antag: -7.0%

How did CC1=NN(c2ccccc2)C(=O)/C1=C/c1ccc[nH]1 do in these assays?
IMPase Li inh: 4.5%; ALDH1A1 inh: -2.6%; HPGD inh: -5.1%; NPSR antag: -6.2%; PNC inhibitor: -19.5

How did Cc1cnc(NC(=O)COc2cccc3c2OC(C)(C)C3)s1 do in these assays?
IMPase Li inh: -4.9%[38.3 µM]; ALDH1A1 inh: 7.7%; HPGD inh: 2.3%; NPSR antag: -9.2%[46.1 µM]; IMPase cell inh: 2.1; PNC inhibitor: -94.7*

Results for COc1ccc(NC(=S)NNC(=O)C2CC2c2ccc(C)cc2)cc1 (configuration not stated) ?
IMPase Li inh: -3.3%; ALDH1A1 inh: 2.51µM*; HPGD inh: -25.3%; NPSR antag: -10.6%; PNC inhibitor: 23.7

How did CCc1nnc(NC(=O)c2cc3ccccc3oc2=O)s1 do in these assays?
IMPase Li inh: 1.2%; ALDH1A1 inh: -7.9%; HPGD inh: -13.7%; NPSR antag: inconclusive; IMPase cell inh: -4.0; PNC inhibitor: 24.5
